This note sets out measurements from ChEMBL document CHEMBL3988442, “University of Dundee, Small-Polar-MMV Screening Library” (2021).

For some assays here: Potency and affinity values are given separately.

Common to all, as to design: scale not given: direction of the effect not stated beside the values
The target of assay [1] is Protein translocase subunit SecA (Escherichia coli (strain K12)) (UniProt P10408). The assay can be described thus: Assay to Identify E. coli SecA ATPase Inhibitors. To be noted: 30 µM. The assay is classed as functional.
Protein translocase subunit SecA (Escherichia coli (strain K12)), sequence (P10408 whole entry): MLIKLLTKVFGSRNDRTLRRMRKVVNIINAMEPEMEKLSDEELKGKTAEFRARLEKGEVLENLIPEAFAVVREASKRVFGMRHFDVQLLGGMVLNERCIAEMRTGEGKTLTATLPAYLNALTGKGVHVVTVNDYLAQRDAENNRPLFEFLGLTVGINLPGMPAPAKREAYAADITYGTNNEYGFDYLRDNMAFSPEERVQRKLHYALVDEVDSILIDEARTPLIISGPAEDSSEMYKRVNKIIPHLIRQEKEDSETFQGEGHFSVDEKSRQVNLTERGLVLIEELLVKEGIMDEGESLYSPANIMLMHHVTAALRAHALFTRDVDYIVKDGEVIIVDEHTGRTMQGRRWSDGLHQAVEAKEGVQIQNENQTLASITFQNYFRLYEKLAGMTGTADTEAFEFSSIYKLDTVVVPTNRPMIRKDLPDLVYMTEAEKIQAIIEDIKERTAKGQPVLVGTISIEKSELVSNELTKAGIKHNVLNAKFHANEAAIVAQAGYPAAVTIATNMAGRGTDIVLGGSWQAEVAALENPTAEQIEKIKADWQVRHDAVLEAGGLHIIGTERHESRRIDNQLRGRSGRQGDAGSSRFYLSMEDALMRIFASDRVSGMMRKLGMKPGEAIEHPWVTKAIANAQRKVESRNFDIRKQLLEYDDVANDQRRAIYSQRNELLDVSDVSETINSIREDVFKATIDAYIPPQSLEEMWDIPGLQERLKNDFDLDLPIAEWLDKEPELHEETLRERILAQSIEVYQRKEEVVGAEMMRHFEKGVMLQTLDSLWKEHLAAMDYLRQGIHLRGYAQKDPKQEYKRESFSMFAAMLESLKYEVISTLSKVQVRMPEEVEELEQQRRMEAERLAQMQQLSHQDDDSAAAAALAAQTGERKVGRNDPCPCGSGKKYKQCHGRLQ
In assay [2] the target is T1, Ubiquitin-activating enzyme e1, putative (Leishmania donovani (strain BPK282A1)) (UniProt E9BSI1).
T1 sequence (whole entry): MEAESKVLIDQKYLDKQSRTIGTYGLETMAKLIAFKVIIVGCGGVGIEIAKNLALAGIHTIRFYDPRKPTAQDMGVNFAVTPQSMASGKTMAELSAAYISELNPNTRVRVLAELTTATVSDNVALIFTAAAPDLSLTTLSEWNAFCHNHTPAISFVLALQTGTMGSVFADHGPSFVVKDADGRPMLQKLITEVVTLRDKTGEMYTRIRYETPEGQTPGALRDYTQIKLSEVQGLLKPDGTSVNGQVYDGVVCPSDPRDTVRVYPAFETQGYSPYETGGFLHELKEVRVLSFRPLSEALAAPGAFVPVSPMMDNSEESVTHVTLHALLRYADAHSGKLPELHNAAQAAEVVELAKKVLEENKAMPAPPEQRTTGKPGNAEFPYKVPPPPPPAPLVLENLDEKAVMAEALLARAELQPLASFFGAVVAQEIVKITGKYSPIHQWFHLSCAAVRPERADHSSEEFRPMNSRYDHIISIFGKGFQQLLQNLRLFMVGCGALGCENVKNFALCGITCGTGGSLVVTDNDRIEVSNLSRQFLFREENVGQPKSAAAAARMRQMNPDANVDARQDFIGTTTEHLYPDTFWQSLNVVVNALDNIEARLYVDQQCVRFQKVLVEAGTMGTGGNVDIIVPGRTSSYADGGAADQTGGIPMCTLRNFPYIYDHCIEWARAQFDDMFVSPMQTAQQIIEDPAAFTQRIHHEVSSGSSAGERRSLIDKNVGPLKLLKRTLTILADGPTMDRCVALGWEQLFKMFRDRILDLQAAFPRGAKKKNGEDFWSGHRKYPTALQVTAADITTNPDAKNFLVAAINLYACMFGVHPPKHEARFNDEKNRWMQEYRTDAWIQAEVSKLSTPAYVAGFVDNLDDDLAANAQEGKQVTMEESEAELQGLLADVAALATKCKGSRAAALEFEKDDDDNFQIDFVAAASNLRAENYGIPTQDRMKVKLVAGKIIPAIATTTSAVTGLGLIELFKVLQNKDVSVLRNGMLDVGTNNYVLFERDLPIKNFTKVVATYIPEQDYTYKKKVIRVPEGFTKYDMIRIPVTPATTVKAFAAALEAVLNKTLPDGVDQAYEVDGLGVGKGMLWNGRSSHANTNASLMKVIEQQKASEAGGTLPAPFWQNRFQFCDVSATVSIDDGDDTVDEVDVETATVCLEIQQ
Kind of assay: Leishmania donovani Ubiquitin Activating Enzyme (LdE1). The assay is classed as functional. To be noted: 30 µM.

For assay [3], the target named is Sialic acid-binding Ig-like lectin 9 (Homo sapiens) (UniProt Q9Y336). The assay can be described thus: Hs-Siglec9 ALPHAscreen SOP 20170721. The note with it: 10 µM.
Sialic acid-binding Ig-like lectin 9 (Homo sapiens), sequence (Q9Y336 whole entry): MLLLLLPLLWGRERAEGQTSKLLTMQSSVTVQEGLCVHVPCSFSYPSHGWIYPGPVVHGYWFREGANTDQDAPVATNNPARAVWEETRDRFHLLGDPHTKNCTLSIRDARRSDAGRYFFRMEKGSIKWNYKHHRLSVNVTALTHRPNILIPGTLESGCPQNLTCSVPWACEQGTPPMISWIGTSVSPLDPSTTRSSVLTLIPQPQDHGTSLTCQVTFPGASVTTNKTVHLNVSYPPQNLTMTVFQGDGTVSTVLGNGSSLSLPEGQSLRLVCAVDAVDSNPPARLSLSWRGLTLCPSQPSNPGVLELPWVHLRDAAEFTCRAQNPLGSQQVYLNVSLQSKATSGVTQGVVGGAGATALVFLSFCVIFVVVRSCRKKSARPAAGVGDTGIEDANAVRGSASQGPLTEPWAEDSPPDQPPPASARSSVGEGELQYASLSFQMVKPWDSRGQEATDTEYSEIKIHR
Assay [4] relates to Trypanosoma cruzi. The assay can be described thus: Trypanosoma cruzi phosphomannomutase and mannose-1-phosphate guanylyltransferase assay. The assay is classed as functional. The note with it: 10 µM.
Assay [5] concerns the target T2, Arginase-2, mitochondrial (Homo sapiens) (UniProt P78540).
T2 sequence (whole entry): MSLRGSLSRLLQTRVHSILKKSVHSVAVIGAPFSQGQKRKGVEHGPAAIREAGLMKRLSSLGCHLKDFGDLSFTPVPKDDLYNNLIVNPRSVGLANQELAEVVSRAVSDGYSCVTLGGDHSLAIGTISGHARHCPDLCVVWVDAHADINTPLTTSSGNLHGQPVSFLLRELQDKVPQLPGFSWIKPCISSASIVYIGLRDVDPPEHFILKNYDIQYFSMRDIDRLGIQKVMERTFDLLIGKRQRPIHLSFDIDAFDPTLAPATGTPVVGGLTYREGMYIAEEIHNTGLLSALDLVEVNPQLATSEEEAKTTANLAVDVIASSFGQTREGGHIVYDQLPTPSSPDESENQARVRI
Kind of assay: in vitro enzyme assay to detect the production of urea directly proportional to the activity of Arginase II. Also: in the data most compounds retested in dose-response had high values. To be noted: 33.3 µM. The assay is classed as functional.

Assay [6] deals with T3, Proteasome subunit beta (Trypanosoma cruzi) (UniProt O96673).
T3 sequence (whole entry): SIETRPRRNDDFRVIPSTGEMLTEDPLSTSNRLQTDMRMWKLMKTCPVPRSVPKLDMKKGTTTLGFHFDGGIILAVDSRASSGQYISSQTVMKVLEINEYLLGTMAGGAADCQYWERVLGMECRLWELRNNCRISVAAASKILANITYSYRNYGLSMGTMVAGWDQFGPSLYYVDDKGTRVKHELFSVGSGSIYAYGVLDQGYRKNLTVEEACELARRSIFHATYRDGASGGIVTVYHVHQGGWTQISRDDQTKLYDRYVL
The assay can be described thus: Trypanosoma cruzi proteasome chymotrypsin-like activity (TcProtChymo) assay. Also: in the data most compounds retested in dose-response had high values. The assay is classed as functional. The note with it: 9.37 µM.

The species named for assay [7] is Homo sapiens. Kind of assay: To identify inhibition of the IFN signalling (Jak-Stat) pathway via expression of an eGFP reporter gene under the control of an IFN-stimulated response element (ISRE) containing MxA promoter. To be noted: 30 µM. The assay is classed as functional. On the technique in general: A reporter such as luciferase makes a cellular process visible.

Assay [8] concerns the target T4, Tyrosyl-tRNA synthetase, putative (Trypanosoma cruzi (strain CL Brener)) (UniProt Q4DSP6).
T4 sequence (whole entry): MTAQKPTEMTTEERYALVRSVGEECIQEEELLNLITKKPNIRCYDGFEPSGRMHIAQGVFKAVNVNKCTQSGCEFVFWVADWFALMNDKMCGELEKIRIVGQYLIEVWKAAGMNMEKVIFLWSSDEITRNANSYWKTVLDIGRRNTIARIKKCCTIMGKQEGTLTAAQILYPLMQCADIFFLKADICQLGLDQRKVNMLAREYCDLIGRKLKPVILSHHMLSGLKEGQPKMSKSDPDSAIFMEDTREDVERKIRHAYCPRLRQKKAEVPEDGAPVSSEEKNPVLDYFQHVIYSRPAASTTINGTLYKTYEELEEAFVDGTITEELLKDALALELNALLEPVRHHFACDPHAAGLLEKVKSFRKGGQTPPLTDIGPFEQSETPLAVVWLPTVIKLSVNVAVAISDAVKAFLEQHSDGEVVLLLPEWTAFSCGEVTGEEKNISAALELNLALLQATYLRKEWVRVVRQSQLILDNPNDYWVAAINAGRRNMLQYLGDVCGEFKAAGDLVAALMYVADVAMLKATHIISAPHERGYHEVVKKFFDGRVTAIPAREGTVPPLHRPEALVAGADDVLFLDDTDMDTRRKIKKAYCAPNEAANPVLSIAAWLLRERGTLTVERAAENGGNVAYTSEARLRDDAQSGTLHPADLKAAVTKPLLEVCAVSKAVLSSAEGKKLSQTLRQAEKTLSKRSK
The assay can be described thus: Trypanosoma cruzi tyrosyl tRNA synthetase (TcYRS) _High Tyrosine SOP. Also: in the data most compounds retested in dose-response had high values. The assay is classed as functional. The note with it: 30 µM.

Assay [9] addresses T4, Tyrosyl-tRNA synthetase, putative (Trypanosoma cruzi (strain CL Brener)). Kind of assay: Trypanosoma cruzi tyrosyl tRNA synthetase (TcYRS) SOP. The assay is classed as functional. To be noted: 30 µM.
Assay [10] concerns the target Chromo domain-containing protein 1 (Saccharomyces cerevisiae (strain ATCC 204508 / S288c) (Baker's yeast)) (UniProt P32657). Kind of assay: ScCHD-1 Enzyme Inhibition Assay. Also: in the data most compounds retested in dose-response had high values. The assay is classed as functional. To be noted: 30 µM.

Chromo domain-containing protein 1 (Saccharomyces cerevisiae (strain ATCC 204508 / S288c) (Baker's yeast)), sequence (P32657 whole entry, the tested form may be a part): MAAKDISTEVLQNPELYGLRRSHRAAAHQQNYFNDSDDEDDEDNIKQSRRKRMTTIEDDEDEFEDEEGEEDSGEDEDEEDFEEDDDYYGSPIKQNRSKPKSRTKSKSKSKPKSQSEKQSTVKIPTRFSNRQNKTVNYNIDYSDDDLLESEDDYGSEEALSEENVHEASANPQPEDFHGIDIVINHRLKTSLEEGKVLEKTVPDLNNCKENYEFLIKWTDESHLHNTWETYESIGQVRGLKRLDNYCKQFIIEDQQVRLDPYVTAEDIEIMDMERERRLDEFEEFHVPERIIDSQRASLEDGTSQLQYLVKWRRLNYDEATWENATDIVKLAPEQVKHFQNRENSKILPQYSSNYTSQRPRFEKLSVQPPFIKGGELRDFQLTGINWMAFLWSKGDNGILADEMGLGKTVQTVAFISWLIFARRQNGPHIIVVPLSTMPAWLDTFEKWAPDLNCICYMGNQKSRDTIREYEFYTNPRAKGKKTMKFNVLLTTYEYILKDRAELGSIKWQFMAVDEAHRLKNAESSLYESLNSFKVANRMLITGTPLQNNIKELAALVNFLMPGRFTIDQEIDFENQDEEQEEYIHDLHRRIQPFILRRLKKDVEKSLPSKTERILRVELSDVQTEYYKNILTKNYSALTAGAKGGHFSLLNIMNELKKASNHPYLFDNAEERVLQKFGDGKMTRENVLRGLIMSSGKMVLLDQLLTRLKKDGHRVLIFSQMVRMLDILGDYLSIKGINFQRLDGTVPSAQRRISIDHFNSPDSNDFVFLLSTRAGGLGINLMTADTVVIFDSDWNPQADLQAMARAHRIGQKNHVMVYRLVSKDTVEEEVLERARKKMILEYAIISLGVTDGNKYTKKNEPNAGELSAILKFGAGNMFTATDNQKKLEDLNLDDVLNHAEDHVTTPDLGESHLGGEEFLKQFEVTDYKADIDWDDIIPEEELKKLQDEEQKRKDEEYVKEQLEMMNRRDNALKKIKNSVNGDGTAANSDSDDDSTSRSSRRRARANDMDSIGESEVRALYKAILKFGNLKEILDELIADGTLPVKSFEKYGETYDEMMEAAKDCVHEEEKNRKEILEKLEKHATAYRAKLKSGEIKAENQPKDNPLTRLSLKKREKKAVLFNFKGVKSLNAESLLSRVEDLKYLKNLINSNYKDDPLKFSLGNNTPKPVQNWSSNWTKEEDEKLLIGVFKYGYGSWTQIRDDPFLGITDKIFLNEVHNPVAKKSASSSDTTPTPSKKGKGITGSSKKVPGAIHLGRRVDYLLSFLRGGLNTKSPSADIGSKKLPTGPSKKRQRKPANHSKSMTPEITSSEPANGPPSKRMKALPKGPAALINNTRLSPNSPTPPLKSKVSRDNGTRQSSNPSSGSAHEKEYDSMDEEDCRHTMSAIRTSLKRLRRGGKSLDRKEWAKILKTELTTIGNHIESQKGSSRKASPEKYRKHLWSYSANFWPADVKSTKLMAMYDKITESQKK

As for `COc1ccc(F)cc1C(=O)N(C)Cc1cc(C)on1`, the Percent Effect was -0.183% in assay [1]; 15.4% in assay [2]; -5.44% in [3]; -1.22% in assay [4]; -0.41% in assay [5]; 14.1% in assay [6]. The Percent Effect was 21.1% in assay [7], 2.39% in assay [8], 13.2% in [9] and -1.49% in assay [10].

`CCC(O)CN1CCN(C(=O)c2sccc2OC)CC1` (stereo not given): the Percent Effect in assay [1] was 0.313%; in assay [2], 7.79%; in assay [3], 10.4%; in assay [4] it was 2.24%; in assay [5], -3.89%; in assay [6], 0.526%. In addition, the Percent Effect in assay [7] is 16.7%; in assay [8], 3.92%; in assay [9] it was 16.5%; in assay [10], -3.7%.

On to `CCCn1[nH]cc/c1=N\C(=O)CN1CCc2cnc(CC)nc2C1`, for which the Percent Effect in assay [1] is 0.849%; in assay [2] it was 0%; in assay [3] it was 1.8%; in assay [4], -2.61%; in assay [5], 9.76%; in assay [6], 2.29%. The Percent Effect in assay [7] stood at 3.62%; in [8] it was 11.1%; in [9], 7.69%; in [10] it was 5.4%.

For `Cn1ccnc1CN1CCCC1c1noc(C2CC2)n1` (stereo not given), the Percent Effect in assay [1] is -1.78%; in [2], 0%; in [3] it was -0.931%; in assay [4], 0%; in assay [5], 1.33%; in assay [6] it was 6.19%. For the same compound, the Percent Effect is -3.87% in assay [7], 5.79% in assay [8], 10.3% in assay [9] and -4.32% in assay [10].

Consider `Cc1cc(C(=O)NCC(C)N2CCc3ccccc32)no1` (stereo not given), for which the Percent Effect is 0.558% in assay [1]; 2.6% in assay [2]; 10.1% in assay [3]; 2.8% in assay [4]; -4.3% in assay [5]; 0.175% in assay [6]. The Percent Effect was 23.3% in [7], 7.84% in [8], 11.8% in assay [9] and -1.74% in assay [10].

On to `Cc1ccc(C(=O)N2CCC3(CC2)CC(N2CCOCC2)C3)cc1`, for which the Percent Effect in assay [1] was -2.43%; in assay [2], 9.09%; in assay [3] it was -5.57%; in assay [4] it was 1.31%; in assay [5] it was 0.457%; in assay [6] it was -3.18%. Besides, the Percent Effect in assay [7] is -1.46%; in assay [8] it was 3.87%; in assay [9], 2.5%; in assay [10] it was 0.386%.

In the case of `Fc1cccnc1CN1CCCCC1c1ccn2ccnc2n1` (stereo not given), the Percent Effect in assay [1] was -5.06%; in assay [2], 22.7%; in assay [3], -2.65%; in [4], 1.77%; in assay [5], -1.33%; in assay [6], 11.8%. Also, the Percent Effect in assay [7] is 14%; in [8], 8.47%; in assay [9] it was 22.5%; in assay [10], -27.9%.

As to `Cn1cc(NC(=O)N2CCC(c3ccccc3)CC2)ccc1=O`, the Percent Effect in [1] was -1.84%; in [2] it was 51.3%; in [3], 4.28%; in assay [4] it was 8.92%; in assay [5], 9.43%; in assay [6], 2.3%. Further, the Percent Effect turned out to be 23% in assay [7], 0.478% in assay [8], 6.02% in assay [9] and 1.81% in assay [10].

Turning to `CNC(=O)CN1CCCC12CCN(C(=O)c1ccc(F)cc1)CC2`, the Percent Effect in assay [1] was -1.29%; in assay [2] it was 1.3%; in [3] it was -0.371%; in assay [4], -6.75%; in [5], 3.2%; in assay [6] it was 8.33%. In addition, the Percent Effect in assay [7] was 22.8%; in [8], -0.966%; in assay [9] it was -5%; in assay [10], -4.71%.

As to `O=C1N(CC2CC2)CCC12CCN(c1ncccn1)CC2`, the Percent Effect was 2.77% in [1]; 16.9% in assay [2]; -4.8% in assay [3]; -3% in assay [4]; 2.74% in assay [5]; 16.7% in assay [6]. In addition, the Percent Effect in assay [7] was 12.4%; in assay [8] it was 6.76%; in [9], 10%; in assay [10], -10.6%.

On to `CCc1cc(O)nc(C2CCCN2C(=O)c2cccnc2)n1` (stereo not given), for which the Percent Effect was 5.68% in [1]; 14.7% in assay [2]; -8.39% in [3]; -6.71% in [4]; 3.1% in assay [5]; 15.1% in [6]. Further, the Percent Effect in assay [7] is 13%; in [8] it was 0%; in assay [9] it was 5%; in assay [10], -14.4%.
